# Measurements published in PubChem BioAssay.
# Active and inactive are the calls of the source.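 How the source made its calls, unless noted: active means viability loss from added drug above about 55%, and viability with drug at most 40%, in both replicates (limit read from the data, passing the limit was not always enough); inconclusive means both conditions met in only one replicate; inactive means neither replicate meets both conditions.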
# Assay: H69AR cell proliferation blockers – human, duplicate replicates, primary screen (AID 580;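 active means viability at or under a set limit in both replicates, limit being median viability minus 3 SD, cut at about 48% in these data, passing the limit was not always enough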;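 further: 100% = mean luminescence of untreated wells and 0% = no signal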)
# Conditions: H69AR lung tumor cells viability, ATP luminescence, 72 h; at 10 µM; active compounds read low
row,Structure (SMILES),viability
1,Cc1cc2c(c(=O)o1)C(Cc1ccccc1)C(C#N)=C(N)O2 (stereo not given),98.7% (inactive)
2,O=C(C1CC1)N1CCC(c2nc(-c3ccc(S(=O)(=O)NCC4CCCO4)cc3)no2)CC1 (stereo not given),90.6% (inactive)
3,N#Cc1c(NC(=O)CSc2nc(N)cc(=O)[nH]2)sc2c1CCCCCC2,91.5% (inactive)
4,O=C(NCCCNC1CCCCC1)c1ccc(/C=N/O)nc1,103% (inactive)
5,CCOC(=O)CNC(=O)CSc1ncnc2c1cnn2Cc1ccccc1,100% (inactive)
6,CCn1nc(CC(=O)Nc2nnc(CC(=O)N3CCCCC3)s2)c2ccccc2c1=O,97.5% (inactive)
7,C/C(N)=C(/C#N)C(=O)COC(=O)c1cc(C)n(-c2ccc(F)cc2)c1C,98.1% (inactive)
8,COc1cc(CNc2ccc(N3CCOCC3)c(C(=O)O)c2)ccc1OCC(N)=O,99.9% (inactive)
9,Cc1oc(C(=O)O)cc1CSCc1cc(C(=O)O)c(C)o1,103% (inactive)
10,c1ccc(CN2C3=NCCCN3c3ccccc32)cc1,91.2% (inactive)
11,COc1ccc(OC)c(NC(=O)CSc2nc3ccccc3c(=O)n2CCNC(C)=O)c1,80.7% (inactive)
12,Cc1cccc(CS(=O)(=O)Cc2ccc(C(=O)NCC3CCCO3)o2)c1 (stereo not given),94.7% (inactive)
13,COc1ccccc1N1CCN(C(=O)c2oc3cc(C)c(C)cc3c2C)CC1,92.7% (inactive)
14,COc1cccc(NC(=O)COC(=O)c2ccco2)c1,83.8% (inactive)
15,COCCNC(=O)c1c(N)n(CCC2=CCCCC2)c2nc3ccccc3nc12,89% (inactive)
16,Cc1ccccc1C(=O)Nc1c(C(=O)N2CCCC2)cnn1-c1ccccc1,91.9% (inactive)
17,O=C(Cn1cnc2c(nnn2Cc2ccc(Cl)cc2)c1=O)NCC1CCCO1 (stereo not given),106% (inactive)
18,Cc1nc2ncnn2c(N2CCC(C(=O)NC3CCCC3)CC2)c1Cc1ccccc1,73.6% (inactive)
19,COCCn1nnnc1C(C(C)C)N1CCN(C(=O)c2ccco2)CC1 (stereo not given),96.7% (inactive)
20,CCOc1cc(-c2nc3ccccn3c2NCC2CCCO2)ccc1O (stereo not given),40.7% (active)

row,Structure (SMILES),viability
1,O=C(Nc1ccccc1N1CCN(C(=O)c2ccc(Cl)cc2)CC1)c1cc2ccccc2o1,85.5% (inactive)
2,O=C(CCC(=O)N(c1cccc(F)c1)C(C(=O)NC1CCCC1)c1ccncc1)Nc1cccnc1 (stereo not given),91.7% (inactive)
3,COc1ccc(S(=O)(=O)N2CCSC2c2ccccc2)cc1 (stereo not given),76.9% (inactive)
4,CCCOC(=O)C1[C@H]2C(=O)N(CCCOC)C[C@]23C=C[C@H]1O3 (stereo not given in full),98.3% (inactive)
5,COc1cc2c(cc1OC)C(C)N(C(=O)c1cc3n(n1)C(C(F)(F)F)CC(c1ccco1)N3)CC2 (stereo not given),75% (inactive)
6,Cc1ccc(NC(=O)N2CCC(c3nc4c(nnn4Cc4cccc(Cl)c4)c(=O)[nH]3)CC2)cc1,85.2% (inactive)
7,Cc1nc(NCCNC(=O)c2ccco2)c2c(C)c(C)sc2n1,86.5% (inactive)
8,Cc1c(NC(=O)CSc2nnc3sc4ccccc4n23)c(=O)n(-c2ccccc2)n1C,90.4% (inactive)
9,COc1ccc(-c2nnc3sc(-c4c(OC)cccc4OC)nn23)cc1,75.9% (inactive)
10,COC(=O)c1ccccc1NC(=O)CSc1nnc(-c2ccncc2)o1,101% (inactive)
11,COc1ccc(Cl)cc1NC(=O)c1oc(C)nc1C,90.1% (inactive)
12,CCOC(=O)CC(=O)Nc1c(C)cc(C)cc1C,102% (inactive)
13,O=S(=O)(c1ccccc1)c1nc(-c2ccco2)oc1NCCCN1CCOCC1,95.4% (inactive)
14,O=C(COC(=O)c1ccc(S(=O)(=O)Nc2ccccc2)cc1)NCCN1C(=O)CSC1=O,95.3% (inactive)
15,Cc1cc(C)c(-c2cc(C(=O)Nc3c(C)n(C)n(-c4ccccc4)c3=O)[nH]n2)c(O)c1,105% (inactive)
16,COc1ccc(-c2nnc(SCC(=O)N3CCCCC3)o2)cc1OC,97.5% (inactive)
17,Cc1cc(Br)ccc1NC(=O)CCN1C(=O)c2ccncc2C1=O,95.6% (inactive)
18,CC1=C(C(=O)N2CCCCC2)C2(CCC(C)CC2)OC1=O (stereo not given),94.2% (inactive)
19,CCCN(CCC)S(=O)(=O)c1ccc(C(=O)Nc2nnc(-c3cccc(OC)c3)o2)cc1,15.3% (active)
20,CC(C)(C)c1cc(CCC(=O)N2CCNCC2)c(C(C)(C)C)cc1O,98.3% (inactive)

# Assay: MRP1 drug-resistance reversers in H69AR cells – cell-based, doxorubicin co-treatment, pilot screen (AID 601)
# Conditions: H69AR cells + 2 uM doxorubicin, CellTiter-Glo, 72 h; at 10 µM; active compounds read high
row,Structure (SMILES),differential viability (reversal)
1,Cc1cc2c(c(=O)o1)C(Cc1ccccc1)C(C#N)=C(N)O2 (stereo not given),21.6% (inactive)
2,O=C(C1CC1)N1CCC(c2nc(-c3ccc(S(=O)(=O)NCC4CCCO4)cc3)no2)CC1 (stereo not given),-9.35% (inactive)
3,N#Cc1c(NC(=O)CSc2nc(N)cc(=O)[nH]2)sc2c1CCCCCC2,5.43% (inactive)
4,O=C(NCCCNC1CCCCC1)c1ccc(/C=N/O)nc1,4.55% (inactive)
5,CCOC(=O)CNC(=O)CSc1ncnc2c1cnn2Cc1ccccc1,10.3% (inactive)
6,CCn1nc(CC(=O)Nc2nnc(CC(=O)N3CCCCC3)s2)c2ccccc2c1=O,4.77% (inactive)
7,C/C(N)=C(/C#N)C(=O)COC(=O)c1cc(C)n(-c2ccc(F)cc2)c1C,-0.13% (inactive)
8,COc1cc(CNc2ccc(N3CCOCC3)c(C(=O)O)c2)ccc1OCC(N)=O,0.83% (inactive)
9,Cc1oc(C(=O)O)cc1CSCc1cc(C(=O)O)c(C)o1,1.31% (inactive)
10,c1ccc(CN2C3=NCCCN3c3ccccc32)cc1,8.3% (inactive)
11,COc1ccc(OC)c(NC(=O)CSc2nc3ccccc3c(=O)n2CCNC(C)=O)c1,64.1% (active)
12,Cc1cccc(CS(=O)(=O)Cc2ccc(C(=O)NCC3CCCO3)o2)c1 (stereo not given),-7.89% (inactive)
13,COc1ccccc1N1CCN(C(=O)c2oc3cc(C)c(C)cc3c2C)CC1,-2.22% (inactive)
14,COc1cccc(NC(=O)COC(=O)c2ccco2)c1,2.71% (inactive)
15,COCCNC(=O)c1c(N)n(CCC2=CCCCC2)c2nc3ccccc3nc12,10.8% (inactive)
16,Cc1ccccc1C(=O)Nc1c(C(=O)N2CCCC2)cnn1-c1ccccc1,9.86% (inactive)
17,O=C(Cn1cnc2c(nnn2Cc2ccc(Cl)cc2)c1=O)NCC1CCCO1 (stereo not given),10.8% (inactive)
18,Cc1nc2ncnn2c(N2CCC(C(=O)NC3CCCC3)CC2)c1Cc1ccccc1,37.8% (inactive)
19,COCCn1nnnc1C(C(C)C)N1CCN(C(=O)c2ccco2)CC1 (stereo not given),-1.47% (inactive)
20,CCOc1cc(-c2nc3ccccn3c2NCC2CCCO2)ccc1O (stereo not given),5.11% (inactive)

row,Structure (SMILES),differential viability (reversal)
1,O=C(Nc1ccccc1N1CCN(C(=O)c2ccc(Cl)cc2)CC1)c1cc2ccccc2o1,22.9% (inactive)
2,O=C(CCC(=O)N(c1cccc(F)c1)C(C(=O)NC1CCCC1)c1ccncc1)Nc1cccnc1 (stereo not given),-4.02% (inactive)
3,COc1ccc(S(=O)(=O)N2CCSC2c2ccccc2)cc1 (stereo not given),-13.8% (inactive)
4,CCCOC(=O)C1[C@H]2C(=O)N(CCCOC)C[C@]23C=C[C@H]1O3 (stereo not given in full),-1.98% (inactive)
5,COc1cc2c(cc1OC)C(C)N(C(=O)c1cc3n(n1)C(C(F)(F)F)CC(c1ccco1)N3)CC2 (stereo not given),-14.3% (inactive)
6,Cc1ccc(NC(=O)N2CCC(c3nc4c(nnn4Cc4cccc(Cl)c4)c(=O)[nH]3)CC2)cc1,19.6% (inactive)
7,Cc1nc(NCCNC(=O)c2ccco2)c2c(C)c(C)sc2n1,2.2% (inactive)
8,Cc1c(NC(=O)CSc2nnc3sc4ccccc4n23)c(=O)n(-c2ccccc2)n1C,0.76% (inactive)
9,COc1ccc(-c2nnc3sc(-c4c(OC)cccc4OC)nn23)cc1,-7.34% (inactive)
10,COC(=O)c1ccccc1NC(=O)CSc1nnc(-c2ccncc2)o1,8.3% (inactive)
11,COc1ccc(Cl)cc1NC(=O)c1oc(C)nc1C,-2.13% (inactive)
12,CCOC(=O)CC(=O)Nc1c(C)cc(C)cc1C,10.3% (inactive)
13,O=S(=O)(c1ccccc1)c1nc(-c2ccco2)oc1NCCCN1CCOCC1,-1.43% (inactive)
14,O=C(COC(=O)c1ccc(S(=O)(=O)Nc2ccccc2)cc1)NCCN1C(=O)CSC1=O,9.27% (inactive)
15,Cc1cc(C)c(-c2cc(C(=O)Nc3c(C)n(C)n(-c4ccccc4)c3=O)[nH]n2)c(O)c1,4.32% (inactive)
16,COc1ccc(-c2nnc(SCC(=O)N3CCCCC3)o2)cc1OC,5.33% (inactive)
17,Cc1cc(Br)ccc1NC(=O)CCN1C(=O)c2ccncc2C1=O,3.85% (inactive)
18,CC1=C(C(=O)N2CCCCC2)C2(CCC(C)CC2)OC1=O (stereo not given),12.9% (inactive)
19,CCCN(CCC)S(=O)(=O)c1ccc(C(=O)Nc2nnc(-c3cccc(OC)c3)o2)cc1,-7.05% (inactive)
20,CC(C)(C)c1cc(CCC(=O)N2CCNCC2)c(C(C)(C)C)cc1O,8% (inactive)
